POLH inh = qHTS for Inhibitors of Polymerase Eta. recombinant Pol eta, fluorescent DNA replication assay. Potency, µM (series often up to 114 µM), inactives show at the highest dose activity change, negative = inhibition, usual class: inhibitors. 390,000 compounds, 1.2% hits; also: % is scaled to controls: 0 for no effect and ±100 for the full control effect
Target sequence (Q9Y253 whole entry, looked up): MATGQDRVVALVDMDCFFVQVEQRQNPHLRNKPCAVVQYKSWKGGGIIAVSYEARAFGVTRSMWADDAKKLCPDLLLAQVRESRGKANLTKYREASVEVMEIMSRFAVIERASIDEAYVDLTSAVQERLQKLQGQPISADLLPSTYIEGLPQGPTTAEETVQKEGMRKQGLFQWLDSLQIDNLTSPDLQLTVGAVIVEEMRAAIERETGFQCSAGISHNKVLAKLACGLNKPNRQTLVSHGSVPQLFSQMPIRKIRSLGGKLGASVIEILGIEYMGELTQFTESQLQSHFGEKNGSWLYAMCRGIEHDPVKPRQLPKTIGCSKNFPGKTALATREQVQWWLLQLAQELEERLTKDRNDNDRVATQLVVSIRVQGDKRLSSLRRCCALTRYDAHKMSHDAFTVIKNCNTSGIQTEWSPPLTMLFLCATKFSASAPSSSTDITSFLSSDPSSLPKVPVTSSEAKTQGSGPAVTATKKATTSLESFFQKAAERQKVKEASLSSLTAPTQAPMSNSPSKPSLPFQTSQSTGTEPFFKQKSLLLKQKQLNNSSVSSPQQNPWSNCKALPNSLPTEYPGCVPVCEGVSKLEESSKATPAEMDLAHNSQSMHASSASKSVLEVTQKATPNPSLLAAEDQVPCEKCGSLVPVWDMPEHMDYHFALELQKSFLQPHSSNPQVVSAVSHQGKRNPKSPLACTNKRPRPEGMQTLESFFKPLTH
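Fluorescent replication assay: 50 nM final substrate added after a 15 min room-temperature compound preincubation with 10 nM enzyme. Signal taken at 0 min and again at 10 min.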
FEN1 inhibitor = qHTS Assay for the Inhibitors of Human Flap endonuclease 1 (FEN1). P39748. Recombinant FEN1 flap cleavage, fluorescence, 15 min. Potency, µM (series often up to 114 µM), for inactives: at the highest dose activity change, negative = inhibition, hits mostly inhibitors. 390,000 compounds, 0.35% hits; also: % is scaled to controls: 0 for no effect and ±100 for the full control effect; nearly all actives have a fitted effect of over 65% in size
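Reaction started by adding substrate (50 nM final) to 10 nM enzyme after 15 min room-temperature compound preincubation. Reads at 0 and 15 min, with data normalized and fitted to a four-parameter Hill equation.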
POLB inh = qHTS Assay for Inhibitors of DNA Polymerase Beta; P06746; 340,000 compounds, 1.3% hits; Pol beta primer extension/strand displacement, fluorescence kinetic; Potency, µM (highest dose often 114 µM), for the others: top-dose activity change, negative = inhibition, hits mostly inhibitors; also: % is scaled to controls: 0 for no effect and ±100 for the full control effect
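Human Pol beta at 10 nM; strand-displacement substrate 50 nM final. Compound exposure 15 min at room temperature before start, reaction 10 min at room temperature.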
WRN inhibitor = qHTS for Inhibitors of WRN Helicase. 360,000 compounds, 0.46% hits. WRN helicase unwinding, fluorescent forked duplex, kinetic. Bifunctional 3'-5' exonuclease/ATP-dependent helicase WRN (Homo sapiens), Q14191. AID 651768, 2012. Potency, µM (titrated, usually from 114 µM), for the others: top-dose activity change, negative = inhibition, hits mostly inhibitors; also: % is scaled to controls: 0 for no effect and ±100 for the full control effect; nearly all actives have a fitted effect of over 55% in size
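Fluorescence dequenching readout, ex 525 nm/em 598 nm, kinetic mode: forked duplex DNA (100 nM final) with adjacent fluorophore and quencher unwound by WRN (20 nM final) with 2 mM ATP. Compound preincubation 15 min, room temperature.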
POLK inh = qHTS for Inhibitors of Polymerase Kappa | purified Pol kappa, fluorescent DNA synthesis assay, 10 min | Potency, µM (series often up to 107 µM), for the others: at the top dose activity, negative = inhibition, hits mostly inhibitors | 400,000 compounds, 0.53% hits | AID 588579, 2011; also: % is scaled to controls: 0 for no effect and ±100 for the full control effect
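Here, compound and 10 nM enzyme are combined for 15 min at room temperature; adding 50 nM substrate (final) starts DNA synthesis, tracked by fluorescence at 0 and 10 min against buffer-only wells.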
POLI inh = qHTS for Inhibitors of Polymerase Iota; Pol iota fluorescent replication assay, 10 min; 390,000 compounds, 1% hits; DNA polymerase iota (Homo sapiens), Q9UNA4; Potency, µM (doses to about 115 µM), inactives show at the highest dose activity, negative = inhibition, most hits filed as inhibitors
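Pol iota at 10 nM preincubated 15 min with compounds at room temperature; reaction started with fluorescent substrate, 50 nM final. Fluorescence read kinetically at 0 and 10 min; buffer-only wells as negative control.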
* marks the source's active call; other numbers are inactive results; ? = inconclusive; / = not tested or not shown; [ ] = dose if it differs, or a comment. Compounds with a hit are over-represented: about 2.4% of the library has one in this group of screens. Calls follow the shape of the dose curve; as a rule, active = well fitted curve in the direction sought with a large enough effect; inconclusive = small, poorly fitted or top-dose-only effect, or another doubt; inactive = no such curve, though single readings can be large; an effect the other way counts as inactive or inconclusive. Potency is read from the fitted curve at half-maximal effect.

SMILES | POLH inh | FEN1 inhibitor | POLB inh | WRN inhibitor | POLK inh | POLI inh
COc1ccc(Cl)c(Cn2cnc3c(cnn3C(C)(C)C)c2=O)c1F | / | 21% | / | / | 8% | 6%
COc1ccccc1CNC(=O)c1cc2cc3ccc(Cl)cc3nc2o1 | -5% | 0% | 4% | / | -3% | -22%
COc1ccc(NC(=O)/C=C/c2ccc(Br)o2)cn1 | 50µM* | -24% | 11µM* | ? | 79µM* | 16µM*
CC(=O)Nc1ccccc1C | -15% | 15% | / | 3% | -18% | ?
COc1ccc(COc2ccsc2C(=O)Nc2ccc(Cl)c(Cl)c2)cc1 | ? | 4% | 35µM* | -29%[57.1 µM] | -1% | 45%
Cc1sc2nc(SCC(=O)Nc3ccc(Cl)c(C(=O)O)c3)[nH]c(=O)c2c1C | -12% | -4% | / | -6% | -11% | 33%
COc1cc2nc(CCNCc3ccccc3)nc(NC3CCN(C)CC3)c2cc1OC | / | 45µM* | / | / | -10% | -3%
COc1cc(/C=N/NC(=O)c2ccncc2)ccc1OC(C)=O | -13% | 1% | 28% | -1% | 5% | 0%
O=C(CSc1c2c(nc3ccc(Cl)cc13)CCCC2)N1CCN(C(=O)c2ccco2)CC1 | -6% | -12% | / | -14%[57.1 µM] | ? | 20µM*
Cc1cccc(NC(=O)CSc2nc(N)cc(N)n2)c1 | -14% | -3% | -1% | 2%[57.1 µM] | 0% | 30%
Cc1ccccc1-c1ccc2ncnc(NCc3cccs3)c2c1 | / | / | / | / | 22µM* | /
CCN(CC)C(=O)CSc1nc2ccc(NC(=O)CSc3nccn3C)cc2s1 | -13% | -12% | 5.6µM* | -16% | -40% | 25µM*
O=C(COC(=O)c1ccc(NS(=O)(=O)c2cccs2)cc1)NCc1ccco1 | 4µM* | 45µM* | ? | 45µM* | 32µM* | 8.9µM*
COc1ccc(C(=O)CSc2ccc(-c3ccccc3)nn2)cc1 | -8% | -6% | 7% | -21% | -14% | 9%
O=C(O)COc1cccc(NC(=O)c2ccccc2)c1 | 79µM* | -1% | 2% | -3%[57.1 µM] | -3% | ?
COCCN(Cc1cc2cc(C)ccc2n2nnnc12)C(=S)Nc1cccc(C)c1 | -7% | -1% | 6% | 3% | -18% | -14%
O=C1C=C(Nc2ccc(O)cc2)CC(c2ccco2)C1 (stereo unspecified) | ? | 9% | -21% | -2% | -3% | -5%
O=C(O)c1c(Cl)c(Cl)c(Cl)c(Cl)c1-c1c2cc(I)c(=O)c(I)c-2oc2c(I)c(O)c(I)cc12 | / | / | / | / | 12µM* | /
COc1ccc(N2CCN(C(=O)COc3ccc4ccccc4c3)CC2)cc1 | 5% | 9% | 8% | 3% | -6% | 8%
COc1ccc(CCN(C(=O)/C=C/C(=O)O)C2CC(=O)N(c3ccccc3)C2=O)cc1 (stereo unspecified) | 6% | 6% | -16% | -2% | -7% | 20%
O=[N+]([O-])c1cc2oc3c(c2c(C=NCc2ccncc2)c1O)CCCC3 | ? | -25% | 18µM* | ? | ? | ?
Cc1ccc(/C=C2\S/C(=N/S(=O)(=O)c3cccs3)NC2=O)cc1 | 25µM* | ? | 2% | 50µM* | -34% | 40µM*
COc1ccccc1C1C2=C(N=c3s/c(=C/c4cccc(OCC(=O)O)c4)c(=O)n31)c1ccccc1CC2 (stereo unspecified) | 40µM* | -21% | 50µM* | -32% | -31% | ?

Source: PubChem (National Center for Advancing Translational Sciences (NCATS))
